This passage reports growth results from PubChem BioAssay (NCI).

Molecules are shown by their SMILES. Compounds without any hit were thinned out: in the full panel of roughly 83,000, 20% have a hit.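 Results are percent growth after 48 hours of single-concentration exposure. 100 means growth as in untreated cells, lower positive values show inhibition; negative values down to -100 show cell death.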 Unmarked numbers belong to inactive results. The source made the active and inactive calls. The calls were made as follows: active = growth percent below 10; inactive = the rest.

For this experiment, the system named is HL-60(TB) leukemia. As to the kind of experiment: NCI-60 one-dose screen, 48 h (100 = growth as untreated, 0 = no growth, -100 = all killed). Particulars: 10 µM unless noted.
For the compound `COc1ccc(NC(=O)Cn2cc(CN3C(=O)c4ccc([N+](=O)[O-])cc4C3=O)nn2)cc1`, the growth was 95.1%.

As to `N#Cc1c(-c2ccc(Cl)cc2)nc(SCc2ccc([N+](=O)[O-])cc2)nc1N1CCNCC1`, the growth was -53.3% (active).

Turning to `CC[C@@](C)(NC(=O)C(C)(C)NC(=O)[C@@H](NC(=O)[C@@H]1CCCN1C(=O)C(C)(C)NC(=O)[C@H](CC(C)C)NC(=O)CNC(=O)C(C)(C)NC(=O)[C@@H](NC(=O)C(C)(C)NC(=O)[C@H](CCC(N)=O)NC(=O)[C@H](C)NC(=O)C(C)(C)NC(=O)[C@H](C)NC(=O)C(C)(C)NC(=O)[C@H](C)NC(=O)C(C)(C)NC(C)=O)C(C)C)C(C)C)C(=O)N[C@@H](CCC(N)=O)C(=O)N[C@@H](CCC(N)=O)C(=O)N[C@H](CO)CC1CCCCC1`, the growth is -35.2% [5 µM] (active).

Turning to `CCNC(=O)N1CCc2cc(OC)c(OCCc3ccc(OC)c(N)c3)cc2C1c1cc(C)c(C)cc1C` (stereo not given), the growth was 22.1%.

For the compound `CN1CCN(Cc2ccc(NC(=O)c3cncc(C#Cc4cnn5cccnc45)c3)cc2C(F)(F)F)CC1`, the growth was -19% (active).

Consider `CCOC(=O)c1sc(NCC(=O)Nc2cccc([N+](=O)[O-])c2)c(C(=O)OCC)c1C`, for which the growth was 0.979% (active).

As to `CCOC(=O)Nc1cccc(-n2cnc3cc(-c4ccc(O)cc4)ccc32)c1`, the growth is 2.92% (active).

Regarding `CC(O)c1cc2ccccc2c(=O)o1` (stereo not given), the growth was 102%.

For `CC(=O)Nc1ccccc1-c1nc2ccccc2s1`, the growth is 99.5%.

On to `O=C1c2c(c3c4cccnc4[nH]c3c3ccc4ccccc4c23)C(=O)N1CCO`, for which the growth was 97.1%.

For `CS(=O)(=O)Nc1cc(-c2ccc3ncc(C#N)c(N[C@H](CO)c4ccccc4)c3c2)cnc1Cl`, the growth was 25%.

For `Nc1ccc(-c2nnc(SCc3ccc(O)c4ncccc34)o2)cc1`, the growth is -5.84% (active).

As for `CC1(C)CC[C@]2(C(=O)NCCCCCCN(CCCN)CCCN)CC[C@]3(C)C(=CC[C@@H]4[C@@]5(C)CC[C@H](O)C(C)(C)[C@@H]5CC[C@]43C)[C@@H]2C1`, the growth was 99.1%.

Regarding `CCOC(=O)C1=C(C)Nc2nc3ccccc3n2C1c1cccc(Br)c1` (stereo not given), the growth is 22.8%.

Regarding `CCN(CC)CCN1C(=O)c2c(c3c4cc(Br)ccc4[nH]c3c3ccc4ccccc4c23)C1=O`, the growth is -35% (active).

With `COc1cc(/C=C/C(=O)c2ccc(C(F)(F)F)cc2)ccc1Oc1nc(NCCO)nc(N2CCOCC2)n1`, the growth is 53.4%.

Consider `CC(=O)C1=NN(c2ccc(Cl)cc2)C(=O)CN1C`, for which the growth is 105%.

Take `CCN1C(=O)N(CC)C2C1NN=C1SC(c3ccccc3)=CC(=O)N12` (stereo not given): the growth is -2.48% (active).

With `C=C(C)[C@@H]1CC[C@]2(C(=O)O)CC[C@]3(C)[C@H](CC[C@@H]4[C@@]5(C)C/C(=C/c6ccccn6)C(=O)C(C)(C)[C@@H]5CC[C@]43C)[C@@H]12`, the growth is 15.3%.

For the compound `CC(C)Sc1nc(-c2ccccc2)c(C#N)c(N2CCOCC2)n1`, the growth was 105%.

Take `CC(=O)Nc1cc(N2CCOCC2)c2nc(NC(=O)c3[nH]c(C)c(Cl)c3Cl)sc2c1`: the growth is 82.9%.

As for `COc1cc2c(cc1OC)C(Sc1ccc(C)cc1)c1c(nc(N)c(C#N)c1N)O2` (stereo not given), the growth was -19% (active).

Consider `COc1cc(OC)cc(C(=O)Nc2cccc(C#Cc3cccc4[nH]nc(N)c34)c2)c1`, for which the growth is 1.62% (active).

Regarding `O=C(/C=C/c1ccccc1Cl)Nc1ncc(Cc2cc(Cl)ccc2Cl)s1`, the growth was 3.08% (active).

Turning to `Cc1ccc(C)c(NC2=C(Cl)C(=O)c3nc(C)ccc3C2=O)c1`, the growth was -25.8% (active).

For the compound `N#Cc1c(-c2ccc(Cl)cc2)nc(SCc2ccc(F)cc2)nc1N1CCNCC1`, the growth is -34.8% (active).

With `Cc1cc2ncc(-c3cc4ccccc4c(N4CCN(C)CC4)n3)nc2cc1C`, the growth is -31.9% (active).

Regarding `C#CCOc1ccccc1C(Nc1ccccc1)c1nnnn1C1CCCCC1` (stereo not given), the growth was 91.6%.

Regarding `COc1ccc(C(=O)/C=C/c2ccc(OCc3ccc(C)cc3)c(OC)c2)cc1OC`, the growth is 40.7%.

With `NC(N)=Nc1ccc(Oc2cccc(NC(N)=Nc3ccc(I)cc3F)c2)cn1`, the growth is 39.3%.

For `c1ccc(C(c2nc3ncncc3[nH]2)N2CSc3nc4ccccc4n3C2)cc1` (stereo not given), the growth was 108%.

For the compound `NCCNC(=O)c1cccc(COc2ccccc2NC(=O)c2cc(Cl)c(Cl)[nH]2)c1`, the growth is 88.9%.

As for `O=C(N/N=C\c1ccc(Cl)cc1)c1ccc2nc(-c3ccc(Br)cc3)[nH]c2c1`, the growth was 41.5%.

With `N/C(=N\c1nc2c(Cl)cc(Cl)cc2s1)C(Cl)(Cl)Cl`, the growth was 4.49% (active).

For the compound `COc1ccc(Cc2nn(CC(=O)N/N=C/c3ccc(Cl)cc3)c(=O)c3c(C)noc23)cc1`, the growth is 101%.

As for `Cn1cc(-c2nc(N)nnc2-c2c[nH]c3ccccc23)c2cc(Br)ccc21`, the growth was -0.377% (active).

With `CC(C)=CCC[C@](C)(O)[C@H]1CC[C@]2(C)[C@@H]1CC[C@@H]1[C@@]3(C)CCC(NC(=O)c4ccccc4C(=O)O)C(C)(C)[C@@H]3CC[C@]12C` (stereo not given in full), the growth is 90.2%.

On to `CCOc1c(C#N)c(Nc2ccc(S(N)(=O)=O)cc2)c(C#N)c2nnc(C)n12`, for which the growth is 114%.

For the compound `COc1ccc(/C=N/N=C(/c2ccccc2)c2ccc3nc(-c4ccc(Cl)cc4)[nH]c3c2)cc1`, the growth was 67.2%.

As to `Cc1csc(Nc2cccc(Nc3nc(C)cs3)c2)n1`, the growth was 77.3%.
